# FLuc counter: inhibits or activates purified firefly luciferase, miR-21 counter-screen. 360,000 tested, 6.9% active. purified FLuc, Km substrates, luminescence inhibition. P08659. Potency, µM (top dose mostly 57.5 µM), inactives show top-dose activity change, negative = inhibition, most hits filed as inhibitors;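 note: plate controls were vehicle for no effect and reference inhibitor for full effect; nearly all actives have a fitted effect of over 55% in size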
# Target sequence (P08659 whole entry, looked up): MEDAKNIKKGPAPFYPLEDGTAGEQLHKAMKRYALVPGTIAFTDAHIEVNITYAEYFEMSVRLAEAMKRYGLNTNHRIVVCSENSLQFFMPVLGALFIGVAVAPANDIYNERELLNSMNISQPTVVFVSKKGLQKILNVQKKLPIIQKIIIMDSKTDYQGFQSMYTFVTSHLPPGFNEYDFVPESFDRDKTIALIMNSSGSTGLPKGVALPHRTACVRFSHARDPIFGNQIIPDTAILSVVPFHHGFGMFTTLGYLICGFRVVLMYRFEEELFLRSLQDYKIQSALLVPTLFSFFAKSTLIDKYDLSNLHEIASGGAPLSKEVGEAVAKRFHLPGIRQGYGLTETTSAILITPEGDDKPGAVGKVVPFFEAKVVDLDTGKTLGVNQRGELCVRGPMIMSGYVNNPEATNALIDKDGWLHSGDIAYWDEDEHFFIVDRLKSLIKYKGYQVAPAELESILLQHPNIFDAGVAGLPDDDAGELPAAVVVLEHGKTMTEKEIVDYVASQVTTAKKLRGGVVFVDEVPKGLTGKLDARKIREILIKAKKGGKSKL
#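 Purified P. pyralis luciferase (10nM final) with 10uM D-luciferin and 10uM ATP (Km levels) in 50mM Tris acetate pH 7.5, 10mM Mg acetate, 0.01% Tween-20, 0.05% BSA; qHTS 6-point titration, ~60 µM downward; luminescence read.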
# Rab9 prom act: activates the Rab9 promoter; Potency, µM (series often up to 9.22 µM), for the others: top-dose activation, negative = inhibition, usual class: activators; Huh7 Rab9 promoter-luciferase reporter, luminescence, 24 h; 320,000 tested, 2.8% active; AID 485297; note: % of control where 0% means no effect; nearly all actives have a fitted effect of over 60% in size
#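 Cell-based reporter: Huh7 stable for Rab9 promoter-driven luciferase, plated in reduced-serum medium with 10% FBS at 1500 cells/well, compound-treated 24 h at 37 °C, luminescence read after 10 min reagent.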
# ELG1 genotoxic: induces genotoxicity in HEK293T cells with luciferase-tagged ELG1; HEK293T ELG1-luciferase reporter, luminescence, 16 h; Potency, µM (top dose mostly 46 µM), for the others: at the highest dose activity change, positive = activation, usual class: activators; 330,000 tested, 1.3% active; AID 504466; note: % of control where 0% means no effect; nearly all actives have a fitted effect of over 60% in size
#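 DMSO vehicle served as control against compound-treated ELG1-luciferase HEK293T cells; exposure lasted 16 hr at 37 °C and 5% CO2, followed by ONE-Glo luminescence detection after 30 min.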
# SMN2 splice up: SMN2 splice variant enhancement | HEK293 SMN2-luciferase splicing reporter, luminescence, 30-36 h | Potency, µM (top dose mostly 46.1 µM), inactives show at the highest dose activity change, positive = activation, most hits filed as activators | 210,000 tested, 2.8% active; note: % of control where 0% means no effect; nearly all actives have a fitted effect of over 55% in size
#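 HEK293 cells carry an SMN2 […]–luciferase reporter in which exon 7 inclusion puts luciferase in frame. Cells were plated 10-12 h before compound addition, then incubated 30-36 h at 37C. ONE-Glo luminescence was read; sodium butyrate at 4.5 mM final served as control.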
# KinaseGlo FLuc: counter-screen: inhibitors of Kinase-Glo firefly luciferase; Kinase-Glo luciferase, ATP luminescence, 8 min; Potency, µM (titrated, usually from 38.3 µM), for the others: top-dose activity change, negative = inhibition, actives largely listed as inhibitors; Q27757; 200,000 tested, 0.28% active; note: % is set by controls: 0 for no effect and ±100 for the full control effect; nearly all actives have a fitted effect of over 60% in size
#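 Substrate mix (final 50 mM imidazole pH 7.2, 50 mM KCl, 7 mM MgCl2, 10 uM ATP, 0.01% Tween 20, 0.05% BSA) plus pin-tool compound, then Kinase-Glo detection mix; 8 min ambient, luminescence read.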
# NPC1 prom act: activates the NPC1 promoter; Potency, µM (top dose mostly 9.22 µM), inactives show at the highest dose activation, actives largely listed as activators; 320,000 tested, 2.4% active; Huh7 NPC1 promoter luciferase reporter, 24 h; note: % of control where 0% means no effect; nearly all actives have a fitted effect of over 60% in size
#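 Luciferase expression driven by the NPC1 promoter was measured in stably transfected Huh7 cells after a 24 h compound incubation, using a luciferase reagent and a luminescence read.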
# * = called active by the depositor; ? = inconclusive; . = no result given; [ ] = dose if it differs, or a comment. An excerpt weighted towards active compounds, which were near 7.5% of everything screened. Calls come from the whole dose curve; as a rule, active = well fitted curve in the direction sought with a large enough effect; inconclusive = small, poorly fitted or top-dose-only effect, or another doubt; inactive = no such curve, though single readings can be large; an effect the other way counts as inactive or inconclusive. Potency is the fitted concentration of half-maximal effect.
SMILES,FLuc counter,Rab9 prom act,ELG1 genotoxic,SMN2 splice up,KinaseGlo FLuc,NPC1 prom act
Cc1ccc(CNC(=O)Cc2c(C)c3c(cc(C)c4c(C)coc43)oc2=O)cc1,-7%,.,.,5%,.,.
CC1CN(C(=O)N2CCC(C(=O)NCc3ccccc3F)CC2)c2cc(Cl)ccc2O1 (stereo unspecified),-17%,.,.,.,.,.
O=C(CSc1nnc(NC(=O)c2ccco2)s1)Nc1ccccc1Br,-13%,-1%,5%,.,.,3%
O=C(O)c1ccc(N/N=C/c2ccc(-c3ccccc3Cl)o2)cc1,0.67µM*,?,1.8µM*,.,.,?
CC1=NCCN1CCNC(=O)Nc1ccc(C(C)(C)C)cc1,-4%,-1%,-2%,.,.,-2%
CSc1cccc(NC(=O)c2ccc3c(c2)c(C)c(C)n3Cc2ccc(F)cc2)c1,-9%,.,.,.,.,.
O=C(O)c1cccc(NC(=S)NC(=O)c2ccc(-c3ccc(Cl)cc3)o2)c1,15µM*,?,9%,73%,2%,18%
CC1CCC/C(=N/Nc2nc3ccccc3s2)C1 (stereo unspecified),0.85µM*,3.5µM*,?,11µM*,-12%,22%
CC(C)(C)SCCNC(=O)c1ccccc1,?,3.2µM*,15%,30%,-1%,?
CN1C/C(=C/c2cccnc2)C(=O)/C(=C/c2cccnc2)C1,-2%,-46%,-14%,-115%,3%,-24%
O=C(Cc1nc2ccccc2[nH]1)c1ccc(Br)cc1,21µM*,?,9%,?,-2%,29%
CCOC(=O)c1c(NC(=O)c2ccccc2C(=O)O)sc2c1CCCC2,0%,6%,0%,.,.,-7%
COc1cc(SC)ccc1C(=O)Nc1ccc(Br)cn1,0.076µM*,0.28µM*,?,.,.,0.32µM*
O=C(NCCc1ccccc1)c1ccc(NCC2CCCO2)c([N+](=O)[O-])c1 (stereo unspecified),?,?,?,10µM*,5%,?
O=C1NC(=Nc2ccccc2)S/C1=C\C=C\c1ccco1,19µM*,21%,?,14µM*,-15%,11%
N#CCCn1c(=O)c(CCc2ccccc2)nc2cnc(N3CCOCC3)nc21,.,.,.,-3%,-5%,.
Cc1ccc(NC(=O)c2ccc(OC(=S)N3CCOCC3)cc2)cc1,-12%,2µM*,?,2%,-1%,?
Cc1cc(C)n(C(=O)CNC(=O)Cc2ccccc2)n1,-2%,3%,9%,7%,4%,0%
CS(=O)(=O)N(Cc1ccc(Cl)cc1)c1ccc(C(=O)NCCC2=CCCCC2)cc1,2%,-2%,1%,0%,-1%,1%
O=C(NNC(=O)c1cc(-c2cccnc2)nc2ccccc12)Nc1ccc(Cl)cc1,24µM*,26%,-8%,-3%,0%,13%
CN(C)/C=C/c1onc(-c2ccccc2Cl)c1C#N,24µM*,?,?,24%,-2%,?
COc1ccc(CNC(=O)c2cnn(-c3ccc(F)cc3)c2-n2cccc2)cc1,-17%,.,.,.,.,.
Cc1cnc(NC(=O)c2ccc3c(c2)C(=O)N(Cc2cccnc2)C3=O)s1,1.7µM*,2%,4%,.,.,3%
N#Cc1ccc(/C=N/NC(=S)Nc2ccc(S(=O)(=O)N3CCOCC3)cc2)cc1,-17%,-4%,-5%,.,.,-4%
O=C(Nc1ccccc1F)C(Cc1ccccc1)N1Cc2ccccc2C1=O (stereo unspecified),-1%,.,.,.,.,.
SMILES,FLuc counter,Rab9 prom act,ELG1 genotoxic,SMN2 splice up,KinaseGlo FLuc,NPC1 prom act
CCn1cc(C(=O)N2CCN(c3cc(C)ccc3C)CC2)c(=O)c2cc(S(=O)(=O)N3CCCCC3)ccc21,-4%,.,.,-1%,.,.
COc1cccc(CNC(=O)CSc2ncc3c(n2)-c2cc(Cl)ccc2N(C)S3(=O)=O)c1,0%,.,.,.,.,.
Cc1ccc(NC(=O)c2cncc(Br)c2)c(O)c1,17µM*,?,-1%,?,-1%,?
COc1ccc(Cn2c(C(=O)O)c(CNCc3ccc(C)o3)c3ccc(OC)cc32)cc1,-1%,.,.,.,.,.
COc1cccc2oc(-c3ccc(O)cc3)cc(=O)c12,.,.,.,.,-19%,.
C=CCn1c2ccccc2c(=O)c2cc(C#Cc3ccccn3)ccc21,7.6µM*,-4%,3%,.,.,4µM*
CC(NC(=O)c1cc(COc2cccc(C(F)(F)F)c2)on1)c1nccs1 (stereo unspecified),15µM*,2.8µM*,?,.,.,?
Cc1cc(C)cc(NS(=O)(=O)c2ccc3[nH]cc(C(=O)N4CCc5ccccc54)c(=O)c3c2)c1,0%,1%,-4%,-5%[1.84 µM],-1%,2%
Cc1ccc(-c2cnc(SCC(=O)N3CCCc4ccccc43)n2C)cc1,19µM*,-5%,0%,-9%,-6%,-4%
O=C(Nc1nnc(S(=O)(=O)N2CCCc3ccccc32)s1)c1cccc(Cl)c1,3%,.,.,.,.,.
COc1cc(OC)cc(C(=O)N[C@H](C(=O)OCC(=O)N2CCc3ccccc32)C(C)C)c1,15µM*,-6%,4%,-4%,-3%,-2%
O=C(NC(O)C(=O)c1ccccc1)c1ccccn1 (stereo unspecified),15µM*,-2%,0%,.,.,-3%
CC(=O)Oc1ccc(/C=N/NC(=O)c2ccc(N(C)S(=O)(=O)c3ccccc3)cc2)cc1,15µM*,-2%,-5%,.,.,-3%
CCOc1ccc(N(CC(=O)NCCSCc2ccc(Cl)cc2)S(C)(=O)=O)cc1,-2%,0%,-10%,.,.,0%
COc1ccc2nc(C)cc(N/N=C/c3cccc(OC)c3O)c2c1,17µM*,0%,5%,.,.,-4%
CCOC(=O)c1c(C)[nH]c(C)c1S(=O)(=O)NCC(=O)N1CCN(c2cccc(C)c2)C(C)C1 (stereo unspecified),-2%,.,.,.,.,.
c1ccc(-c2ccc(-c3cnc4n3CCCCC4)cc2)cc1,12µM*,26%,?,-15%,-5%,?
Cc1cc(C)cc(C(=O)N2CC(=O)Nc3ccc(C)cc3C2c2ccccc2)c1 (stereo unspecified),-12%,.,.,-4%,.,.
Cc1cc(NS(=O)(=O)c2ccc(Nc3nc(-c4ccc(C)c(C)c4)cs3)cc2)no1,?,-2%,-3%,-16%,3%,-2%
CCN(CC)S(=O)(=O)c1ccc(N2CCN(CCOc3ccc(OC)cc3)CC2)nc1,3%,-4%,-16%,.,.,-2%
CCOc1ccc(-c2nc(SC(C(C)=O)C(=O)N(C)C)c3c(=O)n(C)c(=O)n(C)c3n2)cc1 (stereo unspecified),1%,.,.,.,.,.
COc1ccc(OC)c(CNC(=O)c2cc(S(=O)(=O)N3CCC(C)CC3)cn2C)c1,-6%,.,.,.,.,.
O=C(Nc1ccc(-c2cn3c(n2)SCC3)cc1)c1ccc2ccccc2n1,19µM*,8%,-12%,19%,0%,21%
O=C(c1cccc(Br)c1)c1coc2ccc(O)cc12,3µM*,?,?,.,.,?
C=CCN=C1S/C(=C\c2ccc(N(C)C)cc2)C(=O)N1CC=C,21µM*,?,6%,.,.,18%
